From PubChem
GPT2 inhibitor – blocks human glutamate pyruvate transaminase 2. Q8TD30. 0.25% of 100,000 active. Potency, µM (series often up to 57.7 µM), actives largely listed as inhibitors. Recombinant GPT2, coupled pyruvate oxidase/HRP Amplex Red fluorescence; note: nearly all actives have a fitted effect of over 60% in size
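Inhibition is scored from Amplex Red fluorescence generated when pyruvate oxidase and HRP act on pyruvate released by GPT2. Reactions contain 10ng/uL enzyme, 250uM a-KG and 2mM L-alanine and run 30 min at room temperature.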
NPR1 antag – human Npr1 receptor antagonism; P16066; HEK293 hNpr1 GloSensor cGMP, ANP-stimulated luminescence; Potency, µM (doses to about 46.3 µM), hits mostly inhibitors; 1.6% of 76,000 active; AID 1347048; calls by dose curve; note: nearly all actives have a fitted effect of over 60% in size
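HEK293 cells stably expressing human Npr1 and cGMP GloSensor pGS-40F, loaded 2 h with 2% GloSensor reagent, given compound 30 min at room temperature. Luminescence read before and 20 min after 0.1 nM hNppA.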
HEK293 tox – kills HEK 293 cells; HEK 293 viability, ATP luminescence (CellTiter-Glo), 48-72 h; Potency, µM (series often up to 115 µM), actives largely listed as inhibitors; 6.6% of 94,000 active; AID 1345083; note: nearly all actives have a fitted effect of over 60% in size
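Read-out: CellTiter-Glo ATP luminescence. Cells: HEK 293, 250 cells/well. Exposure: 48 or 72 hr, 37 degree Celsius.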
3T3 cytotox – NIH 3T3 cell cytotoxicity | NIH 3T3 viability, CellTiter-Glo ATP luminescence, 48-72 h | Potency, µM (highest dose often 96.7 µM), hits mostly inhibitors | 4.3% of 94,000 active; note: nearly all actives have a fitted effect of over 55% in size
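Viability of NIH 3T3 cells after 48 or 72 hr compound treatment at 37 °C was assessed by CellTiter-Glo, with luminescence imaged following a 10 min room-temperature step.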
FLuc inh – blocks purified firefly luciferase enzyme activity; purified P. pyralis luciferase, luminescence, biochemical; Potency, µM (highest dose often 115 µM), hits mostly inhibitors; AID 1347043; P08659; 2.5% of 76,000 active; note: nearly all actives have a fitted effect of over 65% in size
Target sequence (P08659 whole entry, looked up): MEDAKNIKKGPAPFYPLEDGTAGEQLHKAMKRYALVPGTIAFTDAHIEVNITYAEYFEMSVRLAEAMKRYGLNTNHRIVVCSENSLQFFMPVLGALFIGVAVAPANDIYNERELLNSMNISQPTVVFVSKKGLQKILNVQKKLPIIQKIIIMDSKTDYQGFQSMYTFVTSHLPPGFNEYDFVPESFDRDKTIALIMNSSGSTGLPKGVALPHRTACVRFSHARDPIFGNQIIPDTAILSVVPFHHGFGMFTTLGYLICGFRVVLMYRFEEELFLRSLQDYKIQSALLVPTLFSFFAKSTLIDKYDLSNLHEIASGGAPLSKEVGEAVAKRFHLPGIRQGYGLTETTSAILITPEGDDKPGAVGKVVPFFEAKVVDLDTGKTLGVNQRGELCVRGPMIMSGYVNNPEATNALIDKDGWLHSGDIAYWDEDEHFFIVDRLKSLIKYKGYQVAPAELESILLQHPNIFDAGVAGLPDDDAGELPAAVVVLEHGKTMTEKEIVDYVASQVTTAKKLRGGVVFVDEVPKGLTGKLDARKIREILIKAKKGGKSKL
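Luminescence read by CCD imaging after purified firefly luciferase (10nM final) was added to substrate buffer holding 10uM D-luciferin and 10uM ATP, pH 7.5, pre-dosed with compound.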
Large screens that a line does not name were inactive; ! = repeats disagree. Sampled rows, rich in hits. Any-hit rate of the full collection: about 10%. Unless noted, calls come from the whole dose curve; as a rule, active = well fitted curve in the direction sought with a large enough effect; inconclusive = small, poorly fitted or top-dose-only effect, or another doubt; inactive = no such curve, though single readings can be large; an effect the other way counts as inactive or inconclusive.

F[C@@H]1CN(CC2CC2)C[C@@H]1OCc1nc2ccccc2o1	FLuc inh 35µM
Cc1cccc(-n2nc(C)c(CCC(=O)N(C)C(C)C)c2Oc2ccccc2)c1	HEK293 tox 40µM, 3T3 cytotox 16µM
CNC(=O)N1CCC(C2CCN(Cc3cc(F)c(F)c(F)c3)C2)CC1 (stereo not given)	none
CN(Cc1ccccc1)C(=O)c1ccc2c(c1)NC(C)(COc1ccccc1)CO2 (stereo not given)	GPT2 inhibitor inconclusive, HEK293 tox 71µM, 3T3 cytotox 50µM
COc1ccccc1C(=O)N1CCCC1C(=O)N1CCCC1c1nc2ccncc2[nH]1 (stereo not given)	none (no result: GPT2 inhibitor, NPR1 antag, FLuc inh)
Cc1nc(CN2Cc3nc(-c4ccc(Cl)cc4)ccc3OCC2=O)cs1	NPR1 antag inconclusive, HEK293 tox inconclusive, 3T3 cytotox inconclusive
CC(C)C(=O)Nc1cc(-c2ccncc2)nn1-c1ccccc1	none (no result: NPR1 antag, FLuc inh)
COc1cccc(CN2C(=O)OC3(CCN(Cc4ccccc4OC)CC3)C2(C)c2cccnc2)c1 (stereo not given)	HEK293 tox inconclusive
c1cnc(N2CCOCC2)c(CNCc2ccc(C3CCCCO3)o2)c1 (stereo not given)	none
CN(C)CC1(O)CCC2(CCN(S(=O)(=O)c3ccc(F)cc3)CC2)CC1	none
CC1(c2ccccc2)N(Cc2ccccc2)C(=O)OC12CCN(C(=O)Cc1ccc(O)cc1)CC2 (stereo not given)	HEK293 tox inconclusive, 3T3 cytotox 6.3µM
O=C(c1nc2cccnc2n(Cc2ccccc2)c1=O)N1CCC(c2ccccc2)CC1	HEK293 tox inconclusive, 3T3 cytotox inconclusive (no result: NPR1 antag, FLuc inh)
COc1ccc(-c2ccccc2C(=O)NCC(F)(F)F)nn1	none (no result: GPT2 inhibitor, NPR1 antag, FLuc inh)
COc1cccc(CNC(=O)c2cn3cc(-c4cccc(C(F)(F)F)c4)sc3n2)c1	HEK293 tox inconclusive (no result: NPR1 antag, FLuc inh)
Cc1ccc(CN2CCn3c(nn(-c4ccncc4)c3=O)C2)cc1	NPR1 antag 20µM, HEK293 tox inconclusive, 3T3 cytotox inconclusive
O=C(NCc1cccc(F)c1)C1CCCCN1Cc1ccc(-c2cccs2)cc1 (stereo not given)	HEK293 tox 20µM, 3T3 cytotox 28µM (no result: NPR1 antag, FLuc inh)
COc1ccc(CC(=O)NC2CCCc3c2[nH]c2c(Cl)cccc32)cc1 (stereo not given)	HEK293 tox inconclusive, 3T3 cytotox 25µM
O=C(NCC(F)(F)F)C1CCCN(c2nccc(Nc3ccccc3F)n2)C1 (stereo not given)	HEK293 tox inconclusive, 3T3 cytotox inconclusive (no result: NPR1 antag, FLuc inh)
Cc1c(-c2ccccc2)[nH]c2c(CNC(=O)CCc3nncn3C)cc(Cl)cc12	HEK293 tox inconclusive, 3T3 cytotox inconclusive, FLuc inh 22µM
Cc1ccc(C2=NC3(CCN(C(=O)c4ccoc4)CC3)ON2)cc1	FLuc inh 32µM
O=C(Nc1ccc2c(N3CCOCC3)ncnc2c1)c1ccccc1C(F)(F)F	HEK293 tox inconclusive, 3T3 cytotox 28µM
Cc1nn(-c2ccc(F)cc2)c(C)c1[C@@H]1C=C[C@@H](NCc2ccc(C(C)C)cc2)C1	NPR1 antag inconclusive, HEK293 tox 11.2µM, 3T3 cytotox 10µM
Cc1ccccc1NCc1nc2c(n1Cc1ccccc1)C(=O)N(CCOc1ccccc1)CCN2	HEK293 tox inconclusive, 3T3 cytotox 32µM
Cc1cc(C)n(C2CCN(c3nccc(-c4ccccn4)n3)C2)n1 (stereo not given)	FLuc inh 45µM
Cc1ccc(CN2CC(N(C3CCOCC3)S(C)(=O)=O)C2)cc1	none (no result: NPR1 antag, FLuc inh)
COc1cccc(N2C(=O)NC(=NC3CCCCC3)C23CCN(Cc2ccc(N(C)C)cc2)C3)c1 (stereo not given)	GPT2 inhibitor inconclusive (no result: NPR1 antag, FLuc inh)
Cc1csc(NC(=O)c2ccc3c(c2)OCCN(CCC(F)(F)F)C3)n1	HEK293 tox 79µM, 3T3 cytotox inconclusive, FLuc inh inconclusive
c1ccc(-c2cc3c(cn2)CN(Cc2c[nH]c4ccccc24)CCN3)cc1	HEK293 tox 44.7µM, 3T3 cytotox inconclusive, FLuc inh inconclusive
Cc1ccc(S(=O)(=O)N[C@H]2C[C@@H](c3nc(-c4ccccc4)no3)N(C)C2)cc1	HEK293 tox inconclusive, FLuc inh inconclusive
Cc1cc(C)cc(N2CCN(c3cc(C4CC(O)C4)ncn3)CC2=O)c1 (stereo not given)	none
CCOc1ccc2c(n1)CCN(C(=O)c1ccc(C(C)C)cc1)C2	HEK293 tox inconclusive, 3T3 cytotox inconclusive, FLuc inh 32µM
COc1ccc(-c2cc3c(ccn3C)c(C(=O)NCCc3cnc[nH]3)n2)cn1	HEK293 tox inconclusive, 3T3 cytotox 25.1µM
CCC1Oc2ccc(NC(=O)c3ccccc3)cc2CN(Cc2ccc(OC)cc2)C1=O (stereo not given)	HEK293 tox inconclusive, 3T3 cytotox inconclusive
Cc1ccc2c(n1)O[C@@H](COCc1ccccc1)CN(Cc1cccs1)C2=O	HEK293 tox 32µM, 3T3 cytotox 25µM (no result: NPR1 antag, FLuc inh)
CNC(=O)Nc1cccn2nc(-c3ccccc3)nc12	GPT2 inhibitor inconclusive, HEK293 tox inconclusive, 3T3 cytotox inconclusive, FLuc inh 40µM
COc1ccc(-c2cccc(CN3CCCC(C)(NC(C)=O)C3)c2)cc1OC (stereo not given)	HEK293 tox inconclusive, 3T3 cytotox inconclusive
COc1ccc(-c2cc(N3CCC(NC(=O)COc4ccccc4C)CC3)n[nH]2)cc1	GPT2 inhibitor inconclusive, NPR1 antag inconclusive, HEK293 tox inconclusive, 3T3 cytotox 25µM
O=C(Nc1ccc2c(c1)OCO2)C1CN(S(=O)(=O)c2cccnc2)CC12CCCCC2 (stereo not given)	FLuc inh 40µM
Cc1cc(-c2cc3c(cn2)CN(Cc2c[nH]c4ccccc24)CCN3)ccn1	HEK293 tox 112µM, 3T3 cytotox inconclusive, FLuc inh inconclusive
COc1ccc(C2Cn3cnc(C(=O)N4CCC(C(=O)Nc5ccccc5)CC4)c3CO2)cc1 (stereo not given)	FLuc inh inconclusive
Cc1ccc(-c2ccccc2CN2CCN([S+](C)(=O)[O-])CC2)cc1Cl	HEK293 tox inconclusive, 3T3 cytotox inconclusive (no result: NPR1 antag, FLuc inh)
COc1cc(CNC2CCCCC2)ccc1OCC(O)CN1CCSCC1 (stereo not given)	none
Cc1ccc([S+](=O)([O-])NC2CCCN(Cc3cccc(-c4ccc(C)c(Cl)c4)c3)C2)cc1 (stereo not given)	HEK293 tox 28.2µM, 3T3 cytotox inconclusive (no result: NPR1 antag, FLuc inh)
CC1Oc2ccc(NC(=O)Cc3ccccc3)cc2CN(Cc2ccc(F)cc2)C1=O (stereo not given)	GPT2 inhibitor inconclusive, NPR1 antag inconclusive, HEK293 tox 44.7µM, 3T3 cytotox inconclusive
O=C(Cc1cccnc1)N1CCCC(c2ccccc2)(c2ccccc2)C1	HEK293 tox 45µM
COc1cccc(N2C(=O)NC(=NC3CCCC3)C23CCN(Cc2ccccc2)C3)c1 (stereo not given)	HEK293 tox 89µM, 3T3 cytotox inconclusive (no result: NPR1 antag, FLuc inh)
O=C(NC1CCCN(c2cc(-c3ccccc3)[nH]n2)C1)c1ccc2nc[nH]c2c1 (stereo not given)	FLuc inh 32µM
